# Reference: a collection of fitness landscapes (doi:10.1126/science.1257360)
# Over roughly 140,000 sequences, “enrichment ratio after two sorts for PhoP signalling” has its median near 0; the highest 2% begin near 11. For the sample, the highest values were picked, then their nearest neighbours and some sequences at random.
# B1: PhoQ; a variant is named by its letters at X, in order, P23837 (parent)
# chain: MKKLLRLFFPLSLRVRFLLATAAVVLVLSLAYGMVALIGYSVSFDKTTFRLLRGESNLFYTLAKWENNKLHVELPENIDKQSPTMTLIYDENGQLLWAQRDVPWLMKMIQPDWLKSNGFHEIEADVNDTSLLLSGDHSIQQQLQEVREDDDDAEMTHSVAVNVYPATSRMPKLTIVVVDTIPVELKSSYMVWSWFIYVLSANLLLVIPLLWVAAWWSLRPIEALAKEVRELEEHNRELLNPATTRELTSLVRNLNRLLKSERERYDKYRTTLTDLTHSLKTPLXXLQXXLRSLRSEKMSVSDAEPVMLEQISRISQQIGYYLHRASMRGGTLLSRELHPVAPLLDNLTSALNKVYQRKGVNISLDISPEISFVGEQNDFVEVMGNVLDNACKYCLEFVEISARQTDEHLYIVVEDDGPGIPLSKREVIFDRGQRVDTLRPGQGVGLAVAREITEQYEGKIVAGESMLGGARMEVIFGRQHSAPKDE
# Variants of: B1
# Experiment: enrichment ratio after two sorts for PhoP signalling (ratio (wild type AVST 3.29)); higher = more functional
# Details: with PhoP (E. coli)
row,Variant,enrichment ratio
1,MHEF,≤ 0.25
2,INEK,≤ 0.25
3,HTRD,≤ 0.25
4,IMKH,≤ 0.25
5,GQND,≤ 0.25
6,FWMY,≤ 0.25
7,RETL,≤ 0.25
8,VEGG,≤ 0.25
9,ECSV,≤ 0.25
10,IAKM,≤ 0.25
11,AEIY,14.8
12,AEAG,7.71
13,AEST,18.4
14,AEAM,5.95
15,ANIY,0.312
16,AQQY,≤ 0.25
17,AQST,5.3
18,AEAS,21.3
19,ARST,≤ 0.25
20,AEQP,≤ 0.25
21,ADIY,≤ 0.25
22,AEQY,17.1
23,MKWE,≤ 0.25
24,PDNP,≤ 0.25
25,PQPV,≤ 0.25
26,INLG,2.36

row,Variant,enrichment ratio
1,DREC,≤ 0.25
2,VNMC,1.44
3,AEYM,3.72
4,AEWT,22.1
5,AEKA,≤ 0.25
6,AERY,≤ 0.25
7,AEDY,≤ 0.25
8,AIWT,≤ 0.25
9,AEYI,3.12
10,AEAN,28.2
11,AEAI,14.2
12,AEAY,39.2
13,AEIN,1.09
14,AEAW,≤ 0.25
15,ITKR,≤ 0.25
16,SVFT,≤ 0.25
17,VISK,≤ 0.25
18,LWWA,≤ 0.25
19,NMII,≤ 0.25
20,TPVN,≤ 0.25
21,FWRY,≤ 0.25
22,SCFG,≤ 0.25
23,ITNE,≤ 0.25
24,TRFM,≤ 0.25
25,GRSR,≤ 0.25
26,PKLW,≤ 0.25

row,Variant,enrichment ratio
1,ECFL,≤ 0.25
2,NQDT,≤ 0.25
3,AENY,5.26
4,AEYY,≤ 0.25
5,AEAA,12.1
6,AEAD,≤ 0.25
7,AEGY,43.4
8,AEYQ,≤ 0.25
9,SGEP,≤ 0.25
10,INCT,≤ 0.25
11,NFHN,≤ 0.25
12,NMVN,≤ 0.25
13,DKLH,≤ 0.25
14,PNLH,≤ 0.25
15,ANTG,1.58
16,ANTK,≤ 0.25
17,ANTE,≤ 0.25
18,ANNK,0.253
19,ANFC,≤ 0.25
20,ANTA,19.3
21,ANTH,6.44
22,ANTS,21.1
23,ANTR,≤ 0.25
24,ANTD,≤ 0.25
25,ANTC,63
26,ANTI,11.4
